Several values for one entry are separate records, joined by “and”; a condition that tells them apart may be missing. Equal entries are not always repeated. Hit rate of the full screen: of about 5,500 compounds, about 2,000 (36%) were called active. Not shown: some 18% with an inconclusive outcome. Cut-off read from the data, not from the text of the source: active = normalized growth mostly below about 0.91 (no sharp cut-off); inconclusive = no clear call, values can overlap the other calls; inactive = mostly above about 0.92. The list shows a part of the results.
Assay: chemical genetic growth profiling, strain panel (AID 1159580);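 note: tested at 20 µM; growth read once vehicle control cultures reached saturation at 30 °C; 1 = growth at the plate median or of vehicle wells; lower values mean less growth of the strain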
Conditions: S. cerevisiae deletion strains, growth OD

Measured: normalized growth

COc1cc([C@@H]2c3cc4c(cc3C(O[C@@H]3O[C@@H]5CO[C@@H](c6cccs6)OC5[C@H](O)[C@H]3O)C3COC(=O)[C@@H]32)OCO4)cc(OC)c1O (stereo not given in full)
inactive: locus YAL013W, strain DEP1, hits give low values 1.01 | locus YAL021C, strain ccr4, hits give low values 0.986 | locus YAL026C, strain drs2, hits give low values 0.957 | locus YAL030W, strain snc1, hits give low values 0.995 | locus YBL061C, strain skt5, hits give low values 0.981 | locus YBR009C, strain hhf1, hits give low values 0.955 | locus YBR021W, strain FUR4, hits give low values 1 | locus YBR023C, strain chs3, hits give low values 1.01 | locus YBR171W, strain sec66, hits give low values 0.981 | locus YBR229C, strain ROT2, hits give low values 1 | locus YBR231C, strain swc5, hits give low values 0.997 | locus YBR279W, strain paf1, hits give low values 0.967 | locus YCL011C, strain gbp2, hits give low values 0.987 | locus YCL016C, strain dcc1, hits give low values 1.02 | locus YCL029C, strain bik1, hits give low values 1.03 | locus YCL061C, strain MRC1, hits give low values 0.969 | locus YCL069W, strain vba3, hits give low values 0.971 | locus YCR088W, strain abp1, hits give low values 0.984 | locus YDL005C, strain med2, hits give low values 0.971 | locus YDL035C, strain GPR1, hits give low values 1.02 | locus YDL040C, strain nat1, hits give low values 0.982 | locus YDL074C, strain BRE1, hits give low values 0.996 | locus YDL101C, strain DUN1, hits give low values 1.01 | locus YDL134C, strain PPH21, hits give low values 1.01 | locus YDL185W, strain tfp1, hits give low values 1.03 | locus YDL192W, strain arf1, hits give low values 1.02 | locus YDR001C, strain nth1, hits give low values 0.985 | locus YDR069C, strain doa4, hits give low values 0.983 | locus YDR101C, strain arx1, hits give low values 1 | locus YDR137W, strain rgp1, hits give low values 0.972 | locus YDR150W, strain NUM1, hits give low values 0.998 | locus YDR159W, strain sac3, hits give low values 0.932 | locus YDR162C, strain NBP2, hits give low values 1.01 | locus YDR195W, strain ref2 0.961 | locus YDR297W, strain sur2, hits give low values 0.992 | locus YDR318W, strain mcm21, hits give low values 1.02 | locus YDR334W, strain swr1, hits give low values 0.972 | locus YDR335W, strain msn5, hits give low values 0.99 | locus YDR388W, hits give low values 1.01 | locus YDR392W, strain spt3, hits give low values 0.97 | locus YDR502C, strain sam2, hits give low values 1.02 | locus YEL003W, strain gim4, hits give low values 0.969 | locus YEL037C, strain rad23, hits give low values 0.964 | locus YEL061C, strain CIN8 (second series), hits give low values 0.967 | locus YEL061C, strain CIN8, hits give low values 1 | locus YER015W, strain faa2, hits give low values 0.989 | locus YER016W, strain bim1, hits give low values 0.999 | locus YER110C, hits give low values 1.02 | locus YER111C, strain swi4, hits give low values 0.98 | locus YER155C, strain BEM2 (second series), hits give low values 1.01 | locus YER155C, strain BEM2, hits give low values 1 | locus YER167W, strain BCK2, hits give low values 1.01 | locus YFR010W, strain ubp6, hits give low values 0.956 | locus YGL078C, strain dbp3, hits give low values 1.02 | locus YGL086W, strain mad1, hits give low values 1.01 | locus YGL167C, strain pmr1, hits give low values 0.981 | locus YGL173C, strain kem1, hits give low values 0.983 | locus YGL227W, strain vid30, hits give low values 0.994 | locus YGL240W, strain doc1, hits give low values 1.01 | locus YGL248W, strain PDE1, hits give low values 1 | locus YGL253W, strain hxk2, hits give low values 0.964 | locus YGR135W, strain pre9, hits give low values 1.01 | locus YGR229C, strain SMI1, hits give low values 1 | locus YGR252W, strain gcn5, hits give low values 1.03 | locus YHR013C, strain ard1, hits give low values 0.997 | locus YHR027C, strain rpn1, hits give low values 0.975 | locus YHR030C, strain SLT2, hits give low values 1 and 1.02 | locus YHR079C, strain IRE1 (second series), hits give low values 1.02 | locus YHR079C, strain IRE1, hits give low values 1.01 | locus YHR094C, strain hxt1, hits give low values 1.01 | locus YHR129C, strain ARP1, hits give low values 1 | locus YHR142W, strain chs7, hits give low values 0.981 | locus YHR200W, strain rpn10, hits give low values 1.01 | locus YIL066C, strain RNR3, hits give low values 1.01 | locus YIL073C, strain SPO22, hits give low values 1.04 | locus YIL125W, strain kgd1, hits give low values 1.01 | locus YIR030C, strain dcg1, hits give low values 1.02 | locus YJL092W, strain hpr5, hits give low values 0.977 | locus YJL095W, strain BCK1 (second series), hits give low values 0.992 | locus YJL095W, strain BCK1, hits give low values 0.991 and 1 | locus YJL115W, strain asf1, hits give low values 0.96 | locus YJL129C, strain trk1, hits give low values 0.993 | locus YJL134W, strain LCB3, hits give low values 1 | locus YJL154C, strain vps35, hits give low values 0.979 | locus YJL164C, strain tpk1, hits give low values 0.962 | locus YJL166W, strain qcr8, hits give low values 1.01 | locus YJL168C, strain set2, hits give low values 1.01 | locus YJL187C, strain SWE1 (second series), hits give low values 1 | locus YJL187C, strain SWE1, hits give low values 0.984 | locus YJR043C, strain POL32, hits give low values 0.982

From PubChem BioAssay AID1159580 (chemical genetic matrix, 2015)
